CtBP-E1A blk: qHTS Assay for Inhibitors of the CtBP/E1A Interaction | actives 0.49% (n = 340,000) | activity change, % (test concentration not listed) | AID 651724, 2012 | AlphaScreen GST-E1A/His-CtBP binding, 1536-well; hits give low values; in the data active = activity change below about -65%; inconclusive = mostly about -30% to -63%
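In 5 uL wells, 23 nL compound meets equimolar GST-E1A and His-CtBP (5X stock 125 nM each) for 2 h, 37 °C. Beads (5X, 50 ug/mL) then 1 h, 37 °C, dark.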
G9a inh-1: qHTS Assay for Inhibitors of Histone Lysine Methyltransferase G9a. AID 504332, 2011. Potency, µM (titrated, usually from 102 µM), hits mostly inhibitors. actives 8.8% (n = 350,000). G9a H3K9 monomethylation, AlphaScreen, 2 h. Histone-lysine N-methyltransferase EHMT2 (Homo sapiens), Q96KQ7; also: nearly all actives have a fitted effect of over 75% in size
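G9a (20 nM) preincubated 15 min RT with compounds, then 500 nM biotinylated H3K9 peptide and 20 uM SAM added; 2 h RT reaction. Monomethyl-H3K9 product detected by AlphaScreen with anti-H3K9me1 antibody, streptavidin donor and anti-rabbit IgG acceptor beads.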
JMJD2A Tudor inh: qHTS Assay for Inhibitors of JMJD2A-Tudor Domain | Lysine-specific demethylase 4A (Homo sapiens), O75164 | AlphaScreen JMJD2A-Tudor / H3K4me3 peptide binding | Potency, µM (series often up to 114 µM), hits mostly inhibitors | actives 4.4% (n = 390,000); also: nearly all actives have a fitted effect of over 50% in size
Six1-Eya2 blk: qHTS Assay for Inhibitors of the Six1/Eya2 Interaction | activity change, % (test concentration not listed) | AlphaScreen GST-Six1/His-Eya2 binding, biochemical; hits give low values | AID 651725, 2012 | actives 0.56% (n = 360,000) | Homeobox protein SIX1 (Homo sapiens) + Protein phosphatase EYA2 (Homo sapiens), …; in the data active = activity change below about -65%; inconclusive = mostly about -30% to -63%
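Compounds are tested against tagged Six1 and Eya2 proteins bridged by glutathione donor and nickel acceptor beads; after a one-hour incubation at 37 °C without light, AlphaScreen emission is recorded.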
BAZ2B inh: qHTS Assay for Inhibitors of BAZ2B; Bromodomain adjacent to zinc finger domain protein 2B (Homo sapiens), Q9UIF8; AlphaScreen BAZ2B-H3K14Ac peptide displacement; Potency, µM (series often up to 114 µM), usual class: inhibitors; actives 4.4% (n = 360,000); also: nearly all actives have a fitted effect of over 60% in size
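AlphaScreen displacement: compounds (up to 110uM) incubated 30 min at room temperature with a preformed 50 nM BAZ2B/50 nM biotinylated H3K14Ac peptide complex in PBS pH 7.4 with Tween-20. Donor and acceptor beads at 10 ug/mL final added, 20 min light-protected before reading.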
HP1b chromo inh: HTS for Inhibitors of HP1-beta Chromodomain Interactions with Methylated Histone Tails; actives 0.56% (n = 390,000); Chromobox protein homolog 1 (Homo sapiens), P83916; AID 540317, 2011; AlphaScreen HP1-beta / biotin-H3K9me3 peptide binding; Potency, µM (highest dose often 114 µM), most hits filed as inhibitors; also: nearly all actives have a fitted effect of over 70% in size
Target sequence (P83916 whole entry, looked up): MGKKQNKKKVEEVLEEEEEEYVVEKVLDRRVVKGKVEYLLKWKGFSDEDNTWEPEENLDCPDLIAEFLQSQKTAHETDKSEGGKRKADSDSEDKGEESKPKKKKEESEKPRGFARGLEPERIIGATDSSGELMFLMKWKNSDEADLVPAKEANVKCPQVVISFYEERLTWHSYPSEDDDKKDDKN
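HP1-beta protein (50 nM final) preincubated 30 min at room temperature with biotinylated H3(1-18)K9me3 peptide (50 nM) in PBS pH 7.4, 0.01% Tween-20, then compound added for 30 min. AlphaScreen streptavidin donor/nickel chelate acceptor beads (10 ug/mL final), 30 min dark, luminescence read.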
JMJD2E confirm: Confirmation qHTS Assay for Inhibitors of Human Jumonji Domain Containing 2E (JMJD2E) | shares compounds with JMJD2A Tudor inh | Recombinant JMJD2E, FDH-coupled NADH fluorescence (FDH is formaldehyde dehydrogenase) | Potency, µM (top dose mostly 56.8 µM), hits mostly inhibitors | actives 93% (n = 140) | AID 2677, 2010
FDH inh: Counterscreen for JMJD2E Inhibitors: qHTS Assay for Inhibitors of Formaldehyde Dehydrogenase (FDH); shares compounds with JMJD2A Tudor inh; actives 10% (n = 140); Potency, µM (titrated, usually from 56.7 µM), usual class: inhibitors; FDH enzyme assay, NADH fluorescence kinetic
Target sequence (P46154 whole entry, looked up): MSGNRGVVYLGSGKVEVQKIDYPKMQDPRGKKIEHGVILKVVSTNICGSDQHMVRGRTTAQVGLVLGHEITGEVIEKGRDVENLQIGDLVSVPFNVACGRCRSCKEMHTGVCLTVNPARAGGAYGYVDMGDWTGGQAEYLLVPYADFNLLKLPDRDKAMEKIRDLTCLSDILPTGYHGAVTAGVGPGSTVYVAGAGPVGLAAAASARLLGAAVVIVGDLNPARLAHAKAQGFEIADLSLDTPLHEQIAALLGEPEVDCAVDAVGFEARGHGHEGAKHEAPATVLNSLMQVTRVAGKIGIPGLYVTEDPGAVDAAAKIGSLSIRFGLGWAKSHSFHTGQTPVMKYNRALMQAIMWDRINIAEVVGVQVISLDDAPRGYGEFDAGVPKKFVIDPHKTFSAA
G9a inh-2: qHTS Assay for Inhibitors of Histone Lysine Methyltransferase G9a: Hit Confirmation. AID 588344, 2011. actives 89% (n = 370). shares compounds with JMJD2A Tudor inh. G9a H3K9 monomethylation, AlphaScreen, 2 h. Potency, µM, most hits filed as inhibitors; also: nearly all actives have a fitted effect of over 65% in size
RGS4 confirm: qHTS for Inhibitors of Regulator of G Protein Signaling(RGS) 4: Hit Validation. shares compounds with JMJD2A Tudor inh. Potency, µM, actives largely listed as inhibitors. RGS4 GAP activity, Transcreener GDP fluorescence polarization. actives 80% (n = 25)
Hits are given with their value; 0 = inactive; ? = inconclusive; - = no result given; [ ] = remark or other dose. This is a sample that favours compounds with a hit; in the whole collection about 10% have one here. Unless noted, calls follow the shape of the dose curve; as a rule, active = well fitted curve in the direction sought with a large enough effect; inconclusive = small, poorly fitted or top-dose-only effect, or another doubt; inactive = no such curve, though single readings can be large; an effect the other way counts as inactive or inconclusive.

SMILES | CtBP-E1A blk | G9a inh-1 | JMJD2A Tudor inh | Six1-Eya2 blk | BAZ2B inh | HP1b chromo inh | G9a inh-2 | others
O=C(Nc1ccc(N2CCCC2)cc1)c1cccc(F)c1 | 0 | ? | 50µM | 0 | ? | ? | 1.6
Cc1nn(C(C)C(=O)NC2C(=O)N3C(C(=O)O)=C(CSc4nnnn4C)CSC23)cc1Cl (configuration not stated) | - | ? | 0 | 0 | ? | 0 | -
COc1ccc(CN2CCc3ccccc3C2)cc1Br | - | 2.2µM | 28µM | 0 | 50µM | 0 | 11
O=c1cnc2cnc(N3CCOCC3)nc2n1Cc1ccc(F)cc1 | - | 0[12.7 µM] | - | - | - | - | -
CN(C)c1ccc(C(=S)N2CCOCC2)cc1Br | 0 | ? | 0 | 0 | 0 | 0 | -
O=C(CSc1cccc2cccnc12)N1CCCC1 | -91.4 | ? | ? | -93.3 | 0 | ? | - | JMJD2E confirm=32.4µM;FDH inh=11.5µM
CCOc1ccccc1NC(=O)CSc1cc(=O)n(CC)c2ccccc12 | - | ? | 0 | - | 0 | 0 | -
CC(C)c1ccc(N2C(=O)CC(Sc3ncn[nH]3)C2=O)cc1 (configuration not stated) | 0 | 1.26µM | 7.08µM | 0 | 0 | 0 | - | JMJD2E confirm=5.62µM;FDH inh=0.251µM
CCN(CC)c1ccc(Nc2nc(-c3cccnc3)cs2)cc1 | ? | 0.89µM | 13µM | ? | 20µM | 40µM | 5
COC(=O)c1scc(C)c1N/N=C(\C)c1ccc(F)cc1F | 0 | 0 | 0 | 0 | 0 | 0 | -
c1ccc2c(c1)Sc1ccccc1N2CCN1CCCC1 | - | 0[12.7 µM] | - | - | - | - | -
COc1ccc(-c2c(C)c3ccc(O)c(CN4CCCC4)c3oc2=O)cc1 | - | 0 | 0 | - | 0 | 0 | -
COC(=O)c1c(-c2cccs2)csc1NC(=O)COc1ccc(C(C)C)cc1 | - | 2.2µM | 0 | - | 0 | ? | 8.1
Cc1ccnc(NC(=S)N2CCN(c3cccc(C(F)(F)F)c3)CC2)c1 | 0 | 1µM | 1µM | 0 | 20µM | 0 | 0.28
N#C/C(=C\c1ccccc1)C(=O)Nc1ccccn1 | 0 | 0 | 0 | 0 | 0 | 0 | -
O=C1NNC(c2ccccc2)=N/C1=C\c1ccccc1Cl | 0 | - | 0 | 0 | 0 | 0 | -
Cc1cccc[n+]1CC(=O)/C=C1\N(C)c2ccccc2C1(C)C | 0 | 0 | 0 | 0 | 0 | 0 | -
CCN1c2ccccc2NC2N=C(OC)C(c3ccccc3)C21 (configuration not stated) | 0 | ? | 50µM | 0 | 45µM | ? | 11
CCn1c(=O)cc(SCC(=O)N2CCN(C3CCCCC3)CC2)c2ccccc21 | 0 | 0 | 0 | 0 | 0 | 0 | -
COc1ccc(C(=O)CSc2ncnc3nc[nH]c23)cc1 | 0 | 0 | 0 | 0 | 0 | 0 | -
CCOc1ccc(CNc2ccc(N3CCCC3)cc2)cc1 | ? | ? | 63µM | ? | 18µM | 0 | 0.89
COc1cc([N+](=O)[O-])ccc1NC(=O)N1CCC2(CC1)Nc1cc(F)ccc1-n1cccc12 | - | ? | 0 | - | 0 | 0 | -
O=C(CC1Sc2ncnn2C1=O)Nc1ccc(Br)cc1 (configuration not stated) | 0 | 2µM | 25.1µM | 0 | 0 | ? | 0.178 | JMJD2E confirm=3.98µM;FDH inh=0.282µM
Cc1ccnc(NC(c2cccnc2)c2ccc3cccnc3c2O)c1 (configuration not stated) | -98.7 | 6.31µM | 22.4µM | -86.0 | 7.08µM | ? | - | JMJD2E confirm=31.6µM;FDH inh=?
CCOC(=O)c1c(-c2ccc(OC)cc2)csc1NC(=O)CCN1C(=O)c2ccccc2C1=O | 0 | ? | 0 | 0 | 0 | 0 | -
SMILES | CtBP-E1A blk | G9a inh-1 | JMJD2A Tudor inh | Six1-Eya2 blk | BAZ2B inh | HP1b chromo inh | G9a inh-2 | others
CCC(=O)NC(NC(=S)Nc1cccc2cccnc12)C(Cl)(Cl)Cl (configuration not stated) | 0 | ? | 0 | 0 | ? | 0 | -
O=C(COc1ccc(Cl)cc1)Nc1sc2c(c1C(=O)Nc1cccc(Cl)c1)CCCC2 | - | 1.8µM | 71µM | - | ? | ? | 3.6
O=C(NCc1ccccc1)c1ccc(NC2=NC3CS(=O)(=O)CC3S2)cc1 (configuration not stated) | 0 | 0 | 0 | 0 | 0 | 0 | -
COc1ccc2c(c1)c(=O)c(S(=O)(=O)c1ccc(F)cc1)cn2Cc1ccccc1Cl | - | ? | 0 | - | 0 | 0 | -
Cc1nc(NC(=O)CSc2ccccc2N)sc1C | 0 | ? | 0 | 0 | 0 | 0 | 17.8
COc1ccc(OC)c(CCNC(=O)c2cnn(-c3ccccc3Cl)c2C2CCN(C(=O)OC(C)(C)C)CC2)c1 | - | 0 | 0 | - | 0 | 0 | -
COc1ccc(Cc2nnc(SCC(=O)NC3CCCCC3)n2C)cc1 | 0 | ? | 0 | 0 | 0 | 0 | 10
Cc1nc2ccc(CCO)cc2s1 | 0 | 1.12µM | 0 | 0 | 0 | 0 | ?
COc1ccc(Nc2nc3c(S(=O)(=O)c4ccc(Br)cc4)nnn3c3ccsc23)c(OC)c1 | - | 0 | 0 | - | 0 | 0 | -
COc1ccc(NC(=S)NNC(=O)C(C)n2nc(C)c([N+](=O)[O-])c2C)cc1 (configuration not stated) | 0 | ? | 0 | 0 | 0 | 0 | -
O=C(O)CN1C(=O)C2C3CC(C2C1=O)C1C(c2ccccc2)c2sc(=O)[nH]c2SC31 (configuration not stated) | 0 | 0 | 0 | 0 | 0 | 0 | -
COc1ccc(CNc2nc(-c3ccc(N(C)C)cc3)nc3ccccc23)c(OC)c1 | - | 0[0.501 µM] | - | - | - | - | -
COc1ccc(OC)c(-c2csc(NC(=O)COC(=O)C3CCC3)n2)c1 | 0 | ? | 0 | 0 | 0 | 0 | 10
COc1cccc(CNc2ccc(N3CCCCC3)cc2)c1OC | ? | ? | 35.5µM | -66.5 | 14.1µM | 39.8µM | 0.893
